# Assay outcomes as filed in PubChem.
# hgDAF-12 ag: agonists of H. glycines DAF-12 nuclear receptor. activation, % at 6.8 µM. AID 687014. 370,000 tested, 1.8% active. HEK293 GAL4-hgDAF12 UAS-luciferase reporter, agonist luminescence; normalized to butyrate control;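 active means activation above a cutoff set at the mean of all screened compounds plus 3 SD, cut at about 10% in these data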;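 further: 0% = DMSO wells and 100% = sodium butyrate wells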
# Rev-erbA mod: modulators of human Rev-erb alpha DNA binding | Rev-erbα–FITC-DNA binding, fluorescence polarization, 90 min | activity, % at 10 µM | 370,000 tested, 0.79% active | AID 1259318;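 active means activity above about 14%, limit read from the data; passing the limit was not always enough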;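 further: 0% = DMSO wells with 35 nM protein and 100% = DMSO wells with 750 nM protein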
# Target sequence (P20393 whole entry, looked up): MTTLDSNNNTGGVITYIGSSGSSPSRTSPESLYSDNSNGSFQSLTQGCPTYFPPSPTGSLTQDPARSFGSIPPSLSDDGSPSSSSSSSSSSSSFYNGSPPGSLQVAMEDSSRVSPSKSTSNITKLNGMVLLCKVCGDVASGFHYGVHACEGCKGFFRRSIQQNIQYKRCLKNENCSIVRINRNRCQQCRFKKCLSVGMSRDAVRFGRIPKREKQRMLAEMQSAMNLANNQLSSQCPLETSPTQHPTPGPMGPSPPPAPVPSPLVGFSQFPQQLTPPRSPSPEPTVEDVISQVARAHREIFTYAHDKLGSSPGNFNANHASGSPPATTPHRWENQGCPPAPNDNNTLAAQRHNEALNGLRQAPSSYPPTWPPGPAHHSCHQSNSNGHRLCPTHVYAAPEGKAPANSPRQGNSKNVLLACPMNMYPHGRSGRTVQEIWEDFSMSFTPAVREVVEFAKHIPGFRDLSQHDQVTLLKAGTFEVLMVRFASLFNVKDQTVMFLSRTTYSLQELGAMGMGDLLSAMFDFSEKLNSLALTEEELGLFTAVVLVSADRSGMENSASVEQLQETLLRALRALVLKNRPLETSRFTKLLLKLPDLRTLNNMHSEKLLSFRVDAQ
# DAX1 inh-1: inhibitors of DAX1 repression of SF-1 activated StAR promoter; 370,000 tested, 1.1% active; HEK293T StAR-luciferase reporter, SF-1/DAX-1 repression relief; inhibition, % at 6.8 µM; AID 652010;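 active means inhibition above the mean over all tested compounds plus 3 SD, cut at about 3.6% in these data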;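 further: 0% = DAX-1 cells with DMSO and 100% = cells lacking DAX-1 with DMSO; higher inhibition means more luminescence from relief of DAX-1 repression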
# hcDAF12 agonist: activates DAF-12 receptor from parasite H. contortus. activation, % at 6.8 µM. 370,000 tested, 1.4% active. HEK293 hcDAF-12 lit1-tk-luc reporter, luminescence; 0% DMSO, 100% Δ7-dafachronic acid;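 active means activation above the mean of all tested compounds plus 3 SD, cut at about 5.5% in these data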;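 further: 100% = response to 3 µM Δ7-dafachronic acid high control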
# ssDAF-12 act: S. stercoralis DAF-12 activation, primary screen; HEK293 ssDAF-12/GRIP1 lit1-tk-luc reporter, luminescence; % of 3 µM dafachronic acid response; activation, % at 6.8 µM; 370,000 tested, 1% active; AID 652126;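 active means activation above the mean over all tested compounds plus 3 SD, cut at about 0.9% in these data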;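 further: 0% = DMSO-only wells and 100% = 3 µM delta7-dafachronic acid wells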
# DAX1 inh-2: inhibits human nuclear receptor DAX1; P51843; HEK293 Gal4-DAX1 luciferase reporter, luminescence; inhibition, % at 6.75 µM; 340,000 tested, 0.99% active; AID 504766;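 active means inhibition above the mean over all tested compounds plus 3 SD, cut at about 4.2% in these data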;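 further: 0% = DAX1-transfected cells with DMSO and 100% = empty-vector control cells with DMSO; inhibition shows as a rise in luminescence from relieved DAX1 repression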
# hgDAF12 ag: hgDAF-12 agonism, confirmation assay; shares compounds with hgDAF-12 ag; activation, % at 6.8 µM; 3,300 tested, 80% active; HEK293 GAL4-hgDAF12 luciferase reporter, agonist mode; percent of butyrate response;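 active means mean activation over triplicate wells above the hit cutoff derived from the earlier primary screen, cut at about 11% in these data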;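 further: 0% = DMSO low control and 100% = 2 mM sodium butyrate high control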
# LXR ag 2: activates human LXR-beta, counter-screen for DAF-12 agonists; activation, % at 6.8 µM; HEK293 Gal4-LXR luciferase reporter, 24 h; shares compounds with hgDAF-12 ag; 3,300 tested, under 10 active;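 active means mean activation of the triplicate above a set limit carried over from the primary screen, none filed active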
# * marks the source's active call; other numbers are inactive results; · = no result given. In the library only some 4.8% were active in any assay of this set; here they are far more common.
SMILES,hgDAF-12 ag,Rev-erbA mod,DAX1 inh-1,hcDAF12 agonist,ssDAF-12 act,DAX1 inh-2,hgDAF12 ag,LXR ag 2
CN1C2=N[C@@H](c3ccc4ccccc4c3)CC(=O)N2/C(=C\c2ccccc2)[C@H]1c1ccccc1,1,-1,·,-2,-2,·,·,·
Cc1cccc(NC(=O)c2cc3ccccc3o2)c1,20*,0,4,6.4*,1.1*,3,19*,1
O=C(NC1CCCC1)c1cc(-c2cccs2)on1,47*,0,2,6.1*,0,4.7*,43*,1
CCCCCCCCN1C(=O)[C@@H](CC(=O)NCc2cccs2)C[C@@]2(C(=O)OC)C1=C[C@H](COCc1ccccc1)O[C@@H]2C,0,8,0,-2,1,·,·,·
COc1ccc(Cl)cc1C(=O)NC(=S)Nc1nc(C)cc(C)n1,-1,-6,0,-2,-1,0,·,·
COc1ccc2c(CC(=O)Nc3ncc(C)s3)coc2c1,18*,-5,2,4,0,2,18*,1
COC(=O)C1=C(C)N(Cc2ccc(C(F)(F)F)cc2)C(=NCc2ccc(C(F)(F)F)cc2)NC1c1ccccc1C(F)(F)F (stereo not drawn),0,-2,0,-1,-1,·,·,·
CCc1ccc(C(=O)Nc2cc(C)ccc2F)s1,16*,1,1,4,0,1,7,0
C=CCOc1cccc(C(=O)/C=C2/C(=O)Nc3ccccc32)c1,0,1,-2,-1,-1,-2,·,·
C(=C\c1nc(-c2cccnc2)no1)/c1ccccc1,13*,3,2,3,1.0*,1,12*,0
C/C(=N\NC(=O)c1cccs1)C(C)(C)C,18*,-1,3,1,-1,2,1,0
Cc1cccc(NC(=O)/C(C#N)=C/c2ccccc2O)n1,8,5,1,5,1,1,·,·
Cc1cccc(N(C(=O)Nc2ccccc2)C2=NCC(C)S2)c1 (stereo not drawn),15*,-5,1,2,-1,4,4,0
COC(=O)[C@]12C[C@H](CC(=O)NCCCN3CCCC3=O)C(=O)N(Cc3ccccc3)C1=C[C@H](COCc1ccccc1)O[C@@H]2C,2,6,-1,-3,-1,·,·,·
CC(=O)Oc1ccc(C(=O)[C@H]2[C@H]3C(=O)N(c4ccc(C)cc4)C(=O)[C@H]3[C@@H]3C=CC=NN32)cc1,16*,-7,2,5.9*,0,0,8,0
COc1ccc(C2CC(=O)C(c3ccc(Cl)c(Cl)c3)=CN2Cc2ccccc2)cc1 (stereo not drawn),4,-7,-1,-3,-1,·,·,·
O=C(Nc1cccnc1)c1ccc(Oc2ccccc2)cc1,14*,6,1,2,0,2,15*,1
CNCCCNC(=O)c1ccc(/C=N/O)nc1,2,-1,0,0,-1,0,·,·
N#C/C(=C\c1ccc(O)cc1)c1nc2ccccc2o1,3,7,1,3,0,2,·,·
CSCC(=O)Nc1nc(-c2ccc3c(c2)OCCO3)cs1,17*,-2,3,2,0,4,14*,1
Cc1ccc(C)c(N(C(=O)c2csnn2)C(C(=O)NC2CCCC2)c2cccnc2)c1 (stereo not drawn),-1,-1,0,-1,-1,1,·,·
O=C(N/N=C/c1ccc(Br)o1)c1ccc2c(c1)OCCO2,16*,-7,2,3,0,1,11*,1
S=C(NCCc1cccc(Cl)c1)NC1CCCCC1,14*,0,3,4,0,2,11*,0
Cc1cc(C)nc(-n2nc(C)c(Sc3ccc(F)cc3)c2N)n1,13*,0,3,3,0,0,15*,1
C=CC(=O)NC1CCCCN(C)C1=O (stereo not drawn),4,7,1,1,-1,·,·,·
SMILES,hgDAF-12 ag,Rev-erbA mod,DAX1 inh-1,hcDAF12 agonist,ssDAF-12 act,DAX1 inh-2,hgDAF12 ag,LXR ag 2
C/C(=N/OCc1ccc(Br)cc1)c1ccccn1,23*,-3,3.7*,5,0,2,22*,1
CCN1/C(=C/C=C/c2sc3ccccc3[n+]2CC)Sc2ccccc21,·,·,·,·,·,-4,·,·
c1ccc(OCc2cc(-c3ccccc3)no2)cc1,14*,5,1,5,-1,2,12*,0
Cc1ccc(NC(=O)c2ccc3c(=O)n4c(nc3c2)CCCCC4)nc1,2,3,1,5,-1,0,·,·
COC(=O)[C@]12C[C@H](CC(=O)NCC3CCCCC3)C(=O)N(Cc3ccco3)C1=C[C@H](C(C)C)O[C@@H]2C1CC1,-1,5,0,-1,-2,·,·,·
C#CCNC(=O)C[C@H]1C[C@@]2(C(=O)OC)C(=C[C@H](C(C)C)O[C@@H]2C2CC2)N(CCCCCCCC)C1=O,14*,2,-2,-3,-1,·,-1,0
C/C(=N/NC(=O)c1cnccn1)c1ccncc1,6,-4,1,0,0,0,·,·
CC(=O)Nc1ccc(C(=O)N/N=C/c2cccnc2)cc1,-1,-3,0,-1,-1,-1,·,·
CCCCC(=O)N1CCCC(c2nc(-c3cccc(OC)c3)no2)C1 (stereo not drawn),15*,4,2,1,-1,2,6,0
COc1cc2c(cc1NC(=O)CSc1nnc(-c3ccccc3F)n1-c1ccc(C)cc1)oc1ccccc12,5,5,1,2,-1,·,·,·
O=C(CC(=O)c1cccs1)c1ccncc1,25*,-8,3.7*,5,0,3,4,0
O=[N+]([O-])c1cccn2cc(-c3ccc(Br)cc3)nc12,4,-4,2,4,0,0,·,·
C(=C\c1nnc(-c2cccs2)o1)/c1ccccc1,18*,-1,3.7*,4,0,3,16*,1
O=C(O)c1cccc(N/N=C/C2=C(Cl)c3cc(Cl)ccc3SC2)c1,16*,-4,4,5,1.4*,0,19*,1
O=C1c2ccccc2C(=O)c2c(O)c(O)cc(O)c21,5,-24,0,2,0,-1,·,·
CCOC(=O)c1sc(NC(=O)c2ccccc2)cc1C,17*,2,1,3,0,1,13*,1
CN(C)[C@@H]1CCN(c2cccc3c2S(=O)(=O)N(C2CC2)CCCO3)C1,2,-1,-1,1,-1,·,·,·
O=c1c2c(nc3cc(-c4cccc(F)c4)[nH]n13)CCC2,20*,1,3,4,0,1,17*,1
CCCCOCCCNC(=O)C[C@H]1C[C@@]2(C(=O)OC)C(=C[C@H](C(C)C)O[C@@H]2C2CC2)N(Cc2cccc3ccccc23)C1=O,1,-6,0,-3,-1,·,·,·
Cc1ccc2oc(C(=O)NC3CCS(=O)(=O)C3)c(C)c2c1 (stereo not drawn),1,1,2,0,0,1,·,·
